Composite z-score and z-score data for nine compounds are collected here from PubChem BioAssay.

The source made the active and inactive calls.

Assay [1] is described as follows: small molecules captured by biotinylated probe aFSTL3 – biochemical, small-molecule microarray, fluorescence 635/667, stem cell growth factor project, primary screen (AID 1064).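 Note: measures binding of the biotinylated anti-FSTL3 antibody to printed compounds.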 The conditions noted are these: higher = more signal.
Assay [2] in a line: binders from COS7 lysate, DM2A8 probe, primary screen, torsin A project, cell lysate, small-molecule microarray, fluorescence 635/667 (AID 1065). The conditions noted are these: higher = more signal, COS7 lysate expressing mutant human TOR1A.
Assay [3] is described as follows: small molecules captured by biotinylated probe aFGF2 – biochemical, small-molecule microarray, fluorescence 635/667, stem cell growth factor project, primary screen (AID 1067).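 Note: measures binding of biotinylated aFGF2 protein to printed compounds on slides; z-score merges feature fluorescence and signal-to-noise across triplicate slides.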 The conditions noted are these: higher = more signal.
A short description of assay [4]: small molecules captured by biotinylated probe aFGF10 – biochemical, small-molecule microarray, fluorescence 635/667, stem cell growth factor project, primary screen (AID 1071).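 Note: score merges 667 nm spot intensity and signal to noise from triplicate slides.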 The conditions noted are these: higher = more signal.
Assay [5] concerns the target Neurogenic locus notch homolog protein 2 (Homo sapiens) (UniProt Q04721). Description: small molecules binding Notch2 protein – biochemical, small-molecule microarray, 635 nm fluorescence, stem cell growth factors, primary screen (AID 1073). The conditions noted are these: higher = more signal.
In assay [6] the target is Pro-neuregulin-1, membrane-bound isoform (Homo sapiens) (UniProt Q02297). Description: small molecules binding neuregulin-1 protein – biochemical, small-molecule microarray, fluorescence 635/667, psychiatric disease protein project, primary screen (AID 1075).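 Note: score combines 667 nm spot fluorescence with signal to noise.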 The following applies: NRG1 binding, 635 nm fluorescence, higher = more signal.
Assay [7] has as its system Neuregulin-1 EGF-like domain. Description: small molecules binding NRG1 EGF domain – biochemical, small-molecule microarray, 635 nm fluorescence, primary screen (AID 1081).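 Note: binding of the protein to compounds printed on small-molecule microarray slides.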 The conditions noted are these: higher = more signal.
Assay [8] can be described thus: FRG1 expression reporter modulators in myotubes – cell-based, C2C12 myotubes, firefly/Renilla luciferase, luminescence, FRG1 inhibition for FSHD, primary screen (AID 1084). The conditions noted are these: FRG1 promoter luciferase, higher = more signal, called active from +8 up or from −8 down.
Assay [9] in a line: small molecules captured by biotinylated probe aFST – biochemical, small-molecule microarray, fluorescence 635/667, stem cell growth factor project, primary screen (AID 1086).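 Note: score merges 667 nm fluorescence with signal-to-noise of each printed compound spot.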 The conditions noted are these: higher = more signal.
Assay [10] is described as follows: binders of probe aHhip on microarray, primary screen, stem cell growth factor project, biochemical, small-molecule microarray, fluorescence 635/667 (AID 1087).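 Note: score merges spot fluorescence at 667nm with spot signal to noise ratio.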 The conditions noted are these: higher = more signal.
The test system of assay [11] is PRMT1 (protein arginine N-methyltransferase 1). Description: small molecules binding arginine methyltransferase PRMT1 – biochemical, small-molecule microarray, 635 nm fluorescence, primary screen (AID 1088).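 Note: binding of Prmt1 protein to compounds spotted on small-molecule microarray slides.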 The following applies: higher = more signal.
The nature of assay [12]: growth effects on S. cerevisiae YJM789 – YJM789 clinical isolate, OD600, 24 h, basal, primary screen (AID 1089).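 Note: growth of clinical yeast isolate S. cerevisiae YJM 789 seeded 1000 cells per well; test concentration not given here.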 The following applies: higher = more signal, called active from +8 up or from −8 down.
Assay [13] in a line: S. pombe growth modifiers, basal conditions – strain 972, OD600, 24 h, no modulator, primary screen (AID 1090).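 Note: basal condition with compound alone and no growth modifier present; test concentration not given here.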 The conditions noted are these: S. pombe 972 growth, higher = more signal, called active from +8 up or from −8 down.
Assay [14] can be described thus: budding yeast growth modifiers under rapamycin – strain BY4716, OD600, 96 h, primary screen (AID 1091). Note: test concentration not given here. The conditions noted are these: S. cerevisiae BY4716 + rapamycin, higher = more signal, called active from +8 up or from −8 down.
The target in assay [15] is Torsin-1A-interacting protein 2 (Homo sapiens) (UniProt Q8NFQ8). Description: small molecules binding lysate-expressed LULL1 – cell lysate, human LULL1 lysate, 635/667 nm fluorescence, primary screen (AID 1092).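 Note: probe is lysate of COS7 cells overexpressing human LULL1; score merges per-feature 667 nm fluorescence with signal-to-noise.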 The following applies: small-molecule microarray, hLULL1 lysate binding, 635 nm fluorescence; higher = more signal.
Assay [16] in a line: optical density change of DRC41 E. coli – strain DRC41, OD650, 24 h, E. coli filamentation project, primary screen (AID 1093).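 Note: MC1000 strain lacking acrAB efflux and sulA so SOS filamentation is blocked; test concentration not given here.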 The following applies: E. coli DRC41 growth, higher = more signal, called active from +8 up or from −8 down.
Assay [17] is described as follows: probe aLefty2 binding to arrayed compounds – biochemical, biotinylated probe, 635/667 nm fluorescence, primary screen (AID 1094).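 Note: score merges spot fluorescence near 667 nm with spot signal-to-noise ratio.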 The following applies: small-molecule microarray, higher = more signal.
Assay [18] has as its system Noggin (protein binding on small-molecule microarray). Description: small molecules binding Noggin protein – biochemical, 635/667 nm fluorescence, primary screen (AID 1095).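 Note: score merges 667 nm feature fluorescence with signal to noise over triplicate slides.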 The conditions noted are these: 635 nm fluorescence, higher = more signal.
Assay [19] addresses Neurogenic locus notch homolog protein 3 (Homo sapiens) (UniProt Q9UM47). Description: small molecules binding NOTCH3 protein – biochemical, 635/667 nm fluorescence, primary screen (AID 1096). The following applies: small-molecule microarray, 635 nm fluorescence, higher = more signal.
The nature of assay [20]: probe aEGFR binding to arrayed compounds – biochemical, biotinylated probe, 635/667 nm fluorescence, primary screen (AID 1097).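 Note: probe is a biotinylated anti-EGFR antibody binding compounds printed on slides; score combines fluorescence near 667 nm and signal to noise of each spot.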 The conditions noted are these: small-molecule microarray, higher = more signal.

Sequence of Neurogenic locus notch homolog protein 3 (Homo sapiens) (Q9UM47 whole entry, looked up): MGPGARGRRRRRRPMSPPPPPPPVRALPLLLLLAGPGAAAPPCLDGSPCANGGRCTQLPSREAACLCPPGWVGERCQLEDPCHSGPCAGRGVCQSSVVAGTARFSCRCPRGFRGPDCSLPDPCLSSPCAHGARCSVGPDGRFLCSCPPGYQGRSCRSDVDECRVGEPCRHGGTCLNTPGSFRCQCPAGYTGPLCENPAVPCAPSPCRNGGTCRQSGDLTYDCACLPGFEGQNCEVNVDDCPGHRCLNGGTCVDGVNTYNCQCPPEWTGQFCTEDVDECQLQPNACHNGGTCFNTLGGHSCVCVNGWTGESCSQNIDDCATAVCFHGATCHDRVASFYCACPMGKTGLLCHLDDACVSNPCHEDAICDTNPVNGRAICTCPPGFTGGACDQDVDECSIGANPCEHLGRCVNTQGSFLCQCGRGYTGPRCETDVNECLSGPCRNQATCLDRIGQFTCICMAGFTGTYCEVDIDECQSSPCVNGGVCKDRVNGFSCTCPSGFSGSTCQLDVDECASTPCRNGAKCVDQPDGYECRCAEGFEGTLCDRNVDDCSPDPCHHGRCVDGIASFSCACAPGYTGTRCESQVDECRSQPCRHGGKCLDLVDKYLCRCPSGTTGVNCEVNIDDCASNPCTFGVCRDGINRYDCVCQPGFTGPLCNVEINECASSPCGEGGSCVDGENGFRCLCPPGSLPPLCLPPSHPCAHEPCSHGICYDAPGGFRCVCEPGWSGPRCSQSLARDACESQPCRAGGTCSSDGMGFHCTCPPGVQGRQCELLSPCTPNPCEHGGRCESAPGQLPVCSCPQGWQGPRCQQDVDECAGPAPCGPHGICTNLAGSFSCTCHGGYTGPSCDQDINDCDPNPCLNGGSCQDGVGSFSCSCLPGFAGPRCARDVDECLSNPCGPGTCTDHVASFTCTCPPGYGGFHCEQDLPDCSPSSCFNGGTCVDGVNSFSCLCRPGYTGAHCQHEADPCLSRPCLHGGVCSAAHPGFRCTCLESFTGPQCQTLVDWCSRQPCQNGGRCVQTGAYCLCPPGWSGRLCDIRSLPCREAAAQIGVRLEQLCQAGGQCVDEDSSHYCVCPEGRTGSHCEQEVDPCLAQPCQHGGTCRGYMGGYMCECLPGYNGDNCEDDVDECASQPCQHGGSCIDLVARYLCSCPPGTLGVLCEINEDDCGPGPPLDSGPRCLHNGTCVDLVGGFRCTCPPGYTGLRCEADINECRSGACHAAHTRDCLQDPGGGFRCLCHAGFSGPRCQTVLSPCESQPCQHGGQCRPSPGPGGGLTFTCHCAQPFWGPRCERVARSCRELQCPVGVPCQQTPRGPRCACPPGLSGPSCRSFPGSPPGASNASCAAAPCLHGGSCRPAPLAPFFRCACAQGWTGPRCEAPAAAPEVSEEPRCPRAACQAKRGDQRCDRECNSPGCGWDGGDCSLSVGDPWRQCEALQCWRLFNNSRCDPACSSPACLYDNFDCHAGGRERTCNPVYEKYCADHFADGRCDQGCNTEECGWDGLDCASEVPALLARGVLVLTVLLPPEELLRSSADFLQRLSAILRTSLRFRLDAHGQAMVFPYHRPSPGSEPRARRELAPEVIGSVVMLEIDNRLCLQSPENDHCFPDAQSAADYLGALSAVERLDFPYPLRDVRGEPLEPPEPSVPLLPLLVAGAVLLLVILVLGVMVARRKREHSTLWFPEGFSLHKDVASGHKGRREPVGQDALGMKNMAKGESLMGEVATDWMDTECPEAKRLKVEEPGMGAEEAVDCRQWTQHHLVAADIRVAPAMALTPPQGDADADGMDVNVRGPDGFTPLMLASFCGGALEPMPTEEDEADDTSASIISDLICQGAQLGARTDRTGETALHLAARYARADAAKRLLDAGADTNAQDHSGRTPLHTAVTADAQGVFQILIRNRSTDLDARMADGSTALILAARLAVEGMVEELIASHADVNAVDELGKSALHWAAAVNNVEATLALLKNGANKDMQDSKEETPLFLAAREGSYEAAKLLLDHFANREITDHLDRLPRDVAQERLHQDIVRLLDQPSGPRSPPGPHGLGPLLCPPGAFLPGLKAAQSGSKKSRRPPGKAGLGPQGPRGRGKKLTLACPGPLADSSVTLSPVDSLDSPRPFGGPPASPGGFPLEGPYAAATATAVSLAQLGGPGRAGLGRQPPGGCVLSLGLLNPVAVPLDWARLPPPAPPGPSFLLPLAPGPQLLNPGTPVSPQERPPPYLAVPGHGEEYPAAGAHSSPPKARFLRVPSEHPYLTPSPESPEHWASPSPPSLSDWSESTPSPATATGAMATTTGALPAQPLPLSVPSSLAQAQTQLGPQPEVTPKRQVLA
Sequence of Torsin-1A-interacting protein 2 (Homo sapiens) (Q8NFQ8 whole entry, looked up): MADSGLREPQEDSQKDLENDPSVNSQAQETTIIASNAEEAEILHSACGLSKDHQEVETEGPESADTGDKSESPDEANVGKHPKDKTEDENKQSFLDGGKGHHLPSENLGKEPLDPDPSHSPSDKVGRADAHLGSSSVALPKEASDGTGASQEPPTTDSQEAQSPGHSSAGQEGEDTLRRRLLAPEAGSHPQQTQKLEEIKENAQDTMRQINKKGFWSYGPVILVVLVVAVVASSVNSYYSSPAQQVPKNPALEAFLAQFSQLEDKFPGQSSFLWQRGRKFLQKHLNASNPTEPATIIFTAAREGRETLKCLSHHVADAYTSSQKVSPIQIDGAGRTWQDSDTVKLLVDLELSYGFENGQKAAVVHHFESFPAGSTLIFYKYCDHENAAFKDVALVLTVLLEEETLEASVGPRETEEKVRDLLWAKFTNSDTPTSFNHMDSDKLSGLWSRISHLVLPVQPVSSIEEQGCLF
Sequence of Pro-neuregulin-1, membrane-bound isoform (Homo sapiens) (Q02297 whole entry, looked up, the tested form may be a part, canonical isoform): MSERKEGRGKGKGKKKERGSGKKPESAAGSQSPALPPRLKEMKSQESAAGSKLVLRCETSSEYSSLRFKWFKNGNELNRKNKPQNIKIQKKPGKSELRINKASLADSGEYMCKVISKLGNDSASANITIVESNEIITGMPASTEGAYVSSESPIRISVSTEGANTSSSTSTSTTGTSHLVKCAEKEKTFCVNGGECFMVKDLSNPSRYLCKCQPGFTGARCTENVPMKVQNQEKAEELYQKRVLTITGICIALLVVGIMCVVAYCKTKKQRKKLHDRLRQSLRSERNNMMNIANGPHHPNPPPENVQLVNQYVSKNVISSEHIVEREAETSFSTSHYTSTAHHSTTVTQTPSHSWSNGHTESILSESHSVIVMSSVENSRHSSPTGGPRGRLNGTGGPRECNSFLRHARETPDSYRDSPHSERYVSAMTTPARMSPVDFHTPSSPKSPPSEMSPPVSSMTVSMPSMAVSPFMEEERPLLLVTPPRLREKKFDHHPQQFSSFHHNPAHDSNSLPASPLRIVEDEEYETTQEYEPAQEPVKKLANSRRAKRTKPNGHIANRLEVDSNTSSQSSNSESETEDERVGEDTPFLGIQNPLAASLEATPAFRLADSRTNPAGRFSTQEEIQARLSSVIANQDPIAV

Turning to `C=C(/C(=C/C[C@@H](OC(=O)c1ccncc1)c1ccccc1OCCO)c1cc(C(=O)OC)ccc1OC)C(C)C`, the composite z-score in assay [1] was -0.259; in assay [2], 0.584; in assay [3] it was -0.0352; in assay [4], 0.533; in assay [5], 0.311; in assay [6], 0.878. The composite z-score in assay [7] is 1.1; in assay [9], 0.586; in [10], 0.0854; in assay [11], 1.56; in [15], 3.07; in [17], -0.0155. In addition, the results for the composite z-score in assay [18], in assay [19] and in assay [20] were 0.88, 1.01 and -0.0353, respectively. Further, the z-score in assay [8] is -1.31 (inactive); in [12], 0.381 (inactive); in assay [13], -0.633 (inactive); in [14] it was -0.338 (inactive); in assay [16], 0.616 (inactive).

`CN1C2C=C(CCCO)C(C3C(=O)N(C(N)=O)C(=O)C32)C1c1cccs1` (stereo not given): the composite z-score in [1] was -0.153; in assay [2], 0.104; in assay [3], -0.116; in assay [4], -1.63; in assay [5] it was 0.127; in assay [6] it was -0.317. In addition, the composite z-score in assay [7] was found to be 0.165; in [9], 0.0118; in assay [10], 0.303; in [11], 0.613; in assay [15], 0.502; in assay [17] it was 0.89. Further, the composite z-score in assay [18] was -0.23; in assay [19], -0.658; in assay [20] it was 0.976. Besides, the z-score in [8] was -0.194 (inactive); in assay [12], 1.06 (inactive); in assay [13] it was 1.1 (inactive); in assay [14], 0.689 (inactive); in assay [16], 0.155 (inactive).

`CCOC(=O)C[C@H]1[C@H](OC(=O)c2ccccc2-c2ccccc2)[C@@H](NC(=O)CC(C)C)c2cc(OCCCO)ccc2N1C(=O)c1ccc2ccccc2n1`: the composite z-score in assay [1] is -0.469; in [2] it was 0.257; in [3], -0.0463; in assay [4], 0.414; in assay [5] it was 0.549; in assay [6] it was -0.121. The composite z-score in assay [7] was 0.324; in [9], 0.535; in [10], 0.0274; in assay [11] it was 0.0508; in assay [15], 1.19; in assay [17], -0.158. Also, the figures for the composite z-score in assay [18], in [19] and in assay [20] were 0.219, -0.0063 and 0.0111, respectively. The z-score was 0.0832 (inactive) in assay [8]; -0.0014 (inactive) in [12]; -0.0812 (inactive) in assay [13]; 0.116 (inactive) in assay [14]; -0.64 (inactive) in assay [16].

As for `CC(C)(C)OC(=O)CC[C@]1(C(=O)NCCN2CCOCC2)N=C(c2ccc(OCCCO)cc2)O[C@H]1c1ccccc1`, the composite z-score was 0.445 in assay [1]; -1.1 in assay [2]; -0.0939 in assay [3]; -0.109 in assay [4]; -0.313 in assay [5]; 1.66 in assay [6]. The composite z-score in [7] was 1.09; in assay [9] it was 0.285; in [10], -0.0618; in assay [11] it was 1.55; in assay [15], 3.23; in [17] it was -0.007. Also, the composite z-score is -0.316 in [18], -0.532 in assay [19] and 0.34 in assay [20]. Also, the z-score in assay [8] was 0.273 (inactive); in [12] it was 0.681 (inactive); in [13] it was 0.0586 (inactive); in assay [14], -0.23 (inactive); in assay [16], 0.437 (inactive).

On to `CN(C)CCCNC(=O)[C@@]1(c2ccc([N+](=O)[O-])cc2)CC(=O)N(CC23CC4CC(CC(C4)C2)C3)[C@@H]1c1ccc(CO)cc1`, for which the composite z-score worked out at 1.47 in [1]; 1.15 in [2]; 0.301 in assay [3]; 0.143 in assay [4]; 0.904 in [5]; 1.38 in [6]. For the same compound, the composite z-score in assay [7] was 1.35; in assay [9], 1.92; in assay [10], 0.635; in [11], 1.53; in assay [15], 3.39; in assay [17], 0.969. Moreover, the composite z-score was 1.32 in assay [18], 1.05 in assay [19] and 0.0529 in assay [20]. Also, the z-score in assay [8] is -2.36 (inactive); in assay [12] it was -22.2 (active); in [13], -20.2 (active); in assay [14], -4.03 (inactive); in assay [16], -0.279 (inactive).

With `COCCOC(=O)N1C(=O)[C@@]2(c3cc(C#CC4=CCCCC4)ccc31)[C@H](C(=O)N1CCN(c3ncccn3)CC1)[C@H]1C(=O)O[C@H](c3ccccc3)[C@H](c3ccccc3)N1[C@@H]2c1ccc(O)cc1`, the composite z-score in assay [1] was -0.0505; in assay [2] it was 0.181; in assay [3] it was 0.0467; in [4], 0.669; in [5], 1.33; in [6], 0.79. Also, the composite z-score in [7] worked out at 1.24; in assay [9], 0.442; in assay [10], 0.208; in [11], 1.53; in assay [15] it was 1.53; in assay [17], 0.0848. Besides, the composite z-score is 0.568 in assay [18], 1.09 in assay [19] and 0.0891 in assay [20]. The z-score in [8] is 0.378 (inactive); in assay [12] it was 0.783 (inactive); in assay [13] it was 0.883 (inactive); in [14], 2.1 (inactive); in assay [16], -0.56 (inactive).

`COCCOC(=O)N1C(=O)[C@@]2(c3cc(C#Cc4ccc(OC)cc4)ccc31)[C@H](C(=O)N1CCN(c3ncccn3)CC1)[C@H]1C(=O)O[C@H](c3ccccc3)[C@H](c3ccccc3)N1[C@@H]2c1ccccc1OCCO`: the composite z-score is -0.0234 in assay [1]; 0.0841 in assay [2]; -0.124 in [3]; 0.475 in assay [4]; 0.711 in assay [5]; 0.0925 in assay [6]. Moreover, the composite z-score was 1.02 in [7]; 0.0402 in assay [9]; -0.0994 in assay [10]; 1.45 in assay [11]; 2.17 in assay [15]; -0.0917 in assay [17]. Also, the composite z-score in [18] was 0.735; in assay [19], 0.605; in [20] it was -0.0382. Besides, the z-score is -0.425 (inactive) in [8]; 3.33 (inactive) in assay [12]; 2.27 (inactive) in assay [13]; 7.9 (inactive) in assay [14]; -0.332 (inactive) in assay [16].

As to `O=C1C[C@@](C(=O)NCC(F)(F)F)(c2ccc([N+](=O)[O-])cc2)[C@@H](c2ccc(CO)cc2)N1C1CCCCC1`, the composite z-score in assay [1] turned out to be 0.99; in assay [2], 1.2; in assay [3], 0.0216; in assay [4], 0.606; in assay [5], 0.303; in assay [6] it was 1.24. In addition, the composite z-score turned out to be 1.37 in [7]; 0.243 in assay [9]; 0.554 in assay [10]; 1.56 in assay [11]; 3.48 in [15]; 0.11 in [17]. The composite z-score in [18] was 0.956; in assay [19], 0.823; in assay [20], -0.0271. The z-score in [8] was 0.265 (inactive); in [12], -0.748 (inactive); in [13] it was -0.209 (inactive); in [14], -0.917 (inactive); in [16], 0.258 (inactive).

Consider `C=C(/C(=C/C[C@@H](OC(=O)c1ccncc1)c1ccc(OCCO)cc1)c1cc(C(=O)OC)ccc1OC)C(C)C`, for which the composite z-score in [1] was -0.445; in assay [2], 1.24; in assay [3], -0.139; in [4], 0.93; in assay [5], 0.833; in [6] it was 0.679. Further, the composite z-score in [7] is 1.13; in assay [9], 0.0136; in [10] it was -0.399; in assay [11], 1.48; in assay [15] it was 1.32; in assay [17], -0.317. Moreover, the results for the composite z-score in assay [18], in [19] and in [20] were 0.89, 1.1 and -0.0509, respectively. Also, the z-score in assay [8] is 0.317 (inactive); in [12], 0.412 (inactive); in assay [13], 0.252 (inactive); in assay [14], 0.339 (inactive); in assay [16], 0.681 (inactive).
